Experimental data from PubChem BioAssay (NCATS).
Records with an inconclusive call do not appear. Entries that show only a call come without a potency. Activity calls are given as the source filed them. Unless noted, calls come from the whole dose curve; as a rule, active = well fitted curve in the direction sought with a large enough effect; inconclusive = small, poorly fitted or top-dose-only effect, or another doubt; inactive = no such curve, though single readings can be large; an effect the other way counts as inactive or inconclusive.

Columns and labels:
[1] = biological target: Methanococcus maripaludis chaperonin (MmCpn) (UniProt Q6LX38); assay: High-Throughput Screening for Modulators of Cytosolic Chaperonin Activity: MmCpn Primary Screen (AID 488978);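 note: 50 nM MmCpn enzyme hydrolysing 30 µM ATP at 37 °C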
Sequence of Methanococcus maripaludis chaperonin (MmCpn) (Q6LX38 1-543): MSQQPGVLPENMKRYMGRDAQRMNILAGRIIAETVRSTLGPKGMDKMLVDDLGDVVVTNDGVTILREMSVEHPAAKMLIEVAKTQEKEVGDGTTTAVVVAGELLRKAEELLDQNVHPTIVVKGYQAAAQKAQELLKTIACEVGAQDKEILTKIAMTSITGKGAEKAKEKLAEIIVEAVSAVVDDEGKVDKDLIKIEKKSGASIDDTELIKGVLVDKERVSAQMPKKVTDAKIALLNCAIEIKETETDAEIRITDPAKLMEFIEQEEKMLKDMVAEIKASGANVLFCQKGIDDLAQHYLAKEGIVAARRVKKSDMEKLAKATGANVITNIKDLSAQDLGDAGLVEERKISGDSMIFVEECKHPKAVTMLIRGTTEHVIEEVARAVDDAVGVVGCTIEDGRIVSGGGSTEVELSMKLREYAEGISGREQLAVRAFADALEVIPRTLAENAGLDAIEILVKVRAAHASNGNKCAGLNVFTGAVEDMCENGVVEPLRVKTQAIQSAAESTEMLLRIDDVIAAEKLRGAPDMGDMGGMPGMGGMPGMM
Outline: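 ADP formation read by HTRF Transcreener, 665/590 nm emission after 320 nm excitation. Enzyme: archaeal chaperonin at 50 nM final; substrate ATP 30 uM final; 10 min, 37C, after 5 min compound preincubation at RT.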

[2] = biological target: Transient receptor potential cation channel subfamily V member 1 (Homo sapiens) (UniProt Q8NER1); assay: HTS Assay for Compounds that Act as Enhancers of the Vanilloid Receptor 1 (AID 488979)
Sequence of Transient receptor potential cation channel subfamily V member 1 (Homo sapiens) (Q8NER1 whole entry, looked up): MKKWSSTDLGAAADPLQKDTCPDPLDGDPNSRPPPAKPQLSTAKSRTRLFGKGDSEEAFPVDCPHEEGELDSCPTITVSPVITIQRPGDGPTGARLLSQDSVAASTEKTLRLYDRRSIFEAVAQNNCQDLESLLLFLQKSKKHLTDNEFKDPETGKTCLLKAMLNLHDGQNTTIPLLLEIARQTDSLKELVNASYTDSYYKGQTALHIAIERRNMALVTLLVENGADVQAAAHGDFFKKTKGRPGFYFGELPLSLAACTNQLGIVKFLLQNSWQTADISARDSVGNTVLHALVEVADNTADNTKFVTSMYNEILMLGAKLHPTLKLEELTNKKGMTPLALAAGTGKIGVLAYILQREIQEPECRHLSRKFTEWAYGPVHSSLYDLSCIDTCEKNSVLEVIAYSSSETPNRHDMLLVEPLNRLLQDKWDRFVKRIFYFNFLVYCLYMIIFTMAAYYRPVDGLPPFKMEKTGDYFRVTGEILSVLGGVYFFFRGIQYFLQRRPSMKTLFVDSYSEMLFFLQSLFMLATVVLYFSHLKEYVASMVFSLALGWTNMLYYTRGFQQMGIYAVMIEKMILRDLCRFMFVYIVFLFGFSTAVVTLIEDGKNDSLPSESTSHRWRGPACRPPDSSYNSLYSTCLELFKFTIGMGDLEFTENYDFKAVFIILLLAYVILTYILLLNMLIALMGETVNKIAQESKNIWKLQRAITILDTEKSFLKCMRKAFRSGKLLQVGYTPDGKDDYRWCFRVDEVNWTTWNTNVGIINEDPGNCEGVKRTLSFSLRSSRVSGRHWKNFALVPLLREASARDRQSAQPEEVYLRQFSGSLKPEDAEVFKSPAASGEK
Outline: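 TRPV1 cells loaded with Fluo-8 calcium dye; compound added and Ca2+ signal (ex 480/em 520 nm) followed 3 min, then capsaicin at EC20 added and read 2 more min to detect enhancement.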

[3] = biological target: Thyrotropin receptor (Homo sapiens) (UniProt P16473); assay: qHTS Assay for Antagonists of the Thyroid Stimulating Hormone Receptor (AID 488980); note: series mostly up to about 58 µM
Sequence of Thyrotropin receptor (Homo sapiens) (P16473 whole entry, looked up): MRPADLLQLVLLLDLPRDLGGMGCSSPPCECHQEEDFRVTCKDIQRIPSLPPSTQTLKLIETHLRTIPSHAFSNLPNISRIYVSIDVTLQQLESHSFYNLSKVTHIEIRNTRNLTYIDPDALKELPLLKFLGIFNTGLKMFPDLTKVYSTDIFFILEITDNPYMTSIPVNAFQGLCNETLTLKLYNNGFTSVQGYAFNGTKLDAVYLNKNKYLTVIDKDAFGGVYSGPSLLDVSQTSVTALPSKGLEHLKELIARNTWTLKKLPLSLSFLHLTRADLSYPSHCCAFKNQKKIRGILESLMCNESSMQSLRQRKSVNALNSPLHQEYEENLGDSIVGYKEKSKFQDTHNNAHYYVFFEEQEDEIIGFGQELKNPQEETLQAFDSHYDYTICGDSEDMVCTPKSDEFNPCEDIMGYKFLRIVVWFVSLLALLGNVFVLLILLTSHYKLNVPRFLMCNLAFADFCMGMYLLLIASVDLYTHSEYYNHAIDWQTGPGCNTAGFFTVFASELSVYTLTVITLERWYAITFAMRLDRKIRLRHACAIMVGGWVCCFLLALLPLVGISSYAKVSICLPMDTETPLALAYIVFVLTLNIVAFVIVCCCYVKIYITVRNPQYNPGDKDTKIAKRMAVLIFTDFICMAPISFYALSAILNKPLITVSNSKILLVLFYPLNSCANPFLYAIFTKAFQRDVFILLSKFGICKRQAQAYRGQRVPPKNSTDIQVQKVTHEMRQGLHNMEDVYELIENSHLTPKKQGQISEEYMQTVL
Outline: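 TSHR-HEK293 cells; 70 uM RO 20-1724 PDE inhibitor; compound + EC80 TSH (4 nM final); anti-cAMP cryptate antibody/cAMP-d2 in lysis buffer, 30 min RT; HTRF 665/620 nm read.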

[4] = biological target: D(1A) dopamine receptor (Homo sapiens) (UniProt P21728); assay: HTS Assay for Allosteric Agonists of the Human D1 Dopamine Receptor: Primary Screen for Agonists (AID 488981)
Sequence of D(1A) dopamine receptor (Homo sapiens) (P21728 whole entry, looked up): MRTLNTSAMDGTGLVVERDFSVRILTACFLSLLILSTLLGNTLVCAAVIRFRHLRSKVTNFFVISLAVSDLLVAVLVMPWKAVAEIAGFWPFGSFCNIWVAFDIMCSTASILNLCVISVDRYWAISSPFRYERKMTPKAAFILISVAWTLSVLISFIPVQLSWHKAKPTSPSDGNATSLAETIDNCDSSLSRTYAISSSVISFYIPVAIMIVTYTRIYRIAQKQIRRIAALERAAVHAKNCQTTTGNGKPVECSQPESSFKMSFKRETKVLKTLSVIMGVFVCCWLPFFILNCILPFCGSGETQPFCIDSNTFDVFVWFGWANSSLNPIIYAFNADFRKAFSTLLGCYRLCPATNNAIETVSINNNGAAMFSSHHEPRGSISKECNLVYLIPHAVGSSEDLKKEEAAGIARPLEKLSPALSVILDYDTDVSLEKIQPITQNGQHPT
Outline: (§1)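 Tetracycline-induced HEK293 Trex D1 cells with forced coupling to calcium, loaded with no-wash calcium dye; kinetic fluorescence read 180 s after compound addition for agonism, then a further 180 s after an EC20 dopamine challenge for potentiation.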

[5] = biological target: D(1A) dopamine receptor (Homo sapiens) (UniProt P21728); assay: HTS Assay for Allosteric Agonists of the Human D1 Dopamine Receptor: Primary Screen for Potentiators (AID 488982)
Outline: as §1

[6] = biological target: D(1A) dopamine receptor (Homo sapiens) (UniProt P21728); assay: HTS Assay for Allosteric Agonists of the Human D1 Dopamine Receptor: Primary Screen for Antagonists (AID 488983);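 note: calcium flux response to an EC80 dopamine challenge measured with no-wash dye; nearly all actives have a fitted effect of over 65% in size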; note: potency is the fitted concentration of half-maximal effect
Outline: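 Tetracycline-induced HEK293 T-REx cells expressing force-coupled D1 were plated overnight at 30 C, dye-loaded for calcium, and read kinetically. Compounds were pinned in, then an EC80 dopamine challenge followed after 180 s to reveal antagonism.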

[7] = biological target: ATP-dependent 6-phosphofructokinase (Trypanosoma brucei brucei) (UniProt O15648); assay: qHTS Assay to Find Inhibitors of T. brucei phosphofructokinase: hit validation (AID 492961); note: series mostly up to about 51 µM
Sequence of ATP-dependent 6-phosphofructokinase (Trypanosoma brucei brucei) (O15648 whole entry, looked up): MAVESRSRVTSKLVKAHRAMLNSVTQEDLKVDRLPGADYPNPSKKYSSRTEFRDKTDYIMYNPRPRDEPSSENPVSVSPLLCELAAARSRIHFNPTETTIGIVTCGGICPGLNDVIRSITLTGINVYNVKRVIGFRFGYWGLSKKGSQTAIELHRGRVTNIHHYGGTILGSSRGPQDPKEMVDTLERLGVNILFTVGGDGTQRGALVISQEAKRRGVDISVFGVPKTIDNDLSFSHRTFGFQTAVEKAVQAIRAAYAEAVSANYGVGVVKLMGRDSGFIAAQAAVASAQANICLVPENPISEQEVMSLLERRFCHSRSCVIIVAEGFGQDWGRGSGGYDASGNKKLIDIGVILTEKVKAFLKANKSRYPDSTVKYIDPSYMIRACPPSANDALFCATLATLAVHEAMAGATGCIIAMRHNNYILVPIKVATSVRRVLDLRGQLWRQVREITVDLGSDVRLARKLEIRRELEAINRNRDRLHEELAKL
Outline: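 Luminescence from ADP-Glo reports ADP generated as T. brucei PFK (1.25 nM) phosphorylates 0.5 mM fructose-6-phosphate using 0.1 mM ATP. Reactions ran 45 min at room temperature, pH 8.0.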

[8] = Nrf2 qHTS screen for inhibitors: Validation (AID 493153; active = well fitted inhibition curve with a large enough effect in the main read-out, with a control signal flat, not every such curve was filed as active); conditions: Potency: luciferase luminescence; viability change: measured here: cytotoxicity max response
Outline: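 A549 cells carrying an ARE-driven firefly luciferase reporter, in 5% FBS OPTI-MEM, were treated with compounds in concentration-response for 18-24 h at 37°C. Viability was read by CellTiter-Fluor fluorescence, then Nrf2 activity by luciferase luminescence.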

[9] = Validation screen for small molecules that induce genotoxicity in human embryonic kidney (HEK293T) cells expressing luciferase-tagged ELG1 (AID 493106)
Outline: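 HEK293T cells expressing luciferase-tagged ELG1 were exposed to compound or DMSO vehicle for 16 hr at 37 °C, 5% CO2. Genotoxic stress raises ELG1 levels, so increased luciferase signal after ONE-Glo addition and 30 min at room temperature marks hits.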

[10] = biological target: ATPase family AAA domain-containing protein 5 (Homo sapiens) (UniProt Q96QE3); assay: Validation screen for small molecules that inhibit ELG1-dependent DNA repair in human embryonic kidney (HEK293T) cells expressing luciferase-tagged ELG1 (AID 493107);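 note: cells co-treated with the DNA-damaging agent 5-fluorouridine alongside compound; series mostly up to about 46 µM; inhibitors lower the ELG1-luciferase luminescence signal; nearly all actives have a fitted effect of over 70% in size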
Sequence of ATPase family AAA domain-containing protein 5 (Homo sapiens) (Q96QE3 whole entry, looked up, the tested form may be a part): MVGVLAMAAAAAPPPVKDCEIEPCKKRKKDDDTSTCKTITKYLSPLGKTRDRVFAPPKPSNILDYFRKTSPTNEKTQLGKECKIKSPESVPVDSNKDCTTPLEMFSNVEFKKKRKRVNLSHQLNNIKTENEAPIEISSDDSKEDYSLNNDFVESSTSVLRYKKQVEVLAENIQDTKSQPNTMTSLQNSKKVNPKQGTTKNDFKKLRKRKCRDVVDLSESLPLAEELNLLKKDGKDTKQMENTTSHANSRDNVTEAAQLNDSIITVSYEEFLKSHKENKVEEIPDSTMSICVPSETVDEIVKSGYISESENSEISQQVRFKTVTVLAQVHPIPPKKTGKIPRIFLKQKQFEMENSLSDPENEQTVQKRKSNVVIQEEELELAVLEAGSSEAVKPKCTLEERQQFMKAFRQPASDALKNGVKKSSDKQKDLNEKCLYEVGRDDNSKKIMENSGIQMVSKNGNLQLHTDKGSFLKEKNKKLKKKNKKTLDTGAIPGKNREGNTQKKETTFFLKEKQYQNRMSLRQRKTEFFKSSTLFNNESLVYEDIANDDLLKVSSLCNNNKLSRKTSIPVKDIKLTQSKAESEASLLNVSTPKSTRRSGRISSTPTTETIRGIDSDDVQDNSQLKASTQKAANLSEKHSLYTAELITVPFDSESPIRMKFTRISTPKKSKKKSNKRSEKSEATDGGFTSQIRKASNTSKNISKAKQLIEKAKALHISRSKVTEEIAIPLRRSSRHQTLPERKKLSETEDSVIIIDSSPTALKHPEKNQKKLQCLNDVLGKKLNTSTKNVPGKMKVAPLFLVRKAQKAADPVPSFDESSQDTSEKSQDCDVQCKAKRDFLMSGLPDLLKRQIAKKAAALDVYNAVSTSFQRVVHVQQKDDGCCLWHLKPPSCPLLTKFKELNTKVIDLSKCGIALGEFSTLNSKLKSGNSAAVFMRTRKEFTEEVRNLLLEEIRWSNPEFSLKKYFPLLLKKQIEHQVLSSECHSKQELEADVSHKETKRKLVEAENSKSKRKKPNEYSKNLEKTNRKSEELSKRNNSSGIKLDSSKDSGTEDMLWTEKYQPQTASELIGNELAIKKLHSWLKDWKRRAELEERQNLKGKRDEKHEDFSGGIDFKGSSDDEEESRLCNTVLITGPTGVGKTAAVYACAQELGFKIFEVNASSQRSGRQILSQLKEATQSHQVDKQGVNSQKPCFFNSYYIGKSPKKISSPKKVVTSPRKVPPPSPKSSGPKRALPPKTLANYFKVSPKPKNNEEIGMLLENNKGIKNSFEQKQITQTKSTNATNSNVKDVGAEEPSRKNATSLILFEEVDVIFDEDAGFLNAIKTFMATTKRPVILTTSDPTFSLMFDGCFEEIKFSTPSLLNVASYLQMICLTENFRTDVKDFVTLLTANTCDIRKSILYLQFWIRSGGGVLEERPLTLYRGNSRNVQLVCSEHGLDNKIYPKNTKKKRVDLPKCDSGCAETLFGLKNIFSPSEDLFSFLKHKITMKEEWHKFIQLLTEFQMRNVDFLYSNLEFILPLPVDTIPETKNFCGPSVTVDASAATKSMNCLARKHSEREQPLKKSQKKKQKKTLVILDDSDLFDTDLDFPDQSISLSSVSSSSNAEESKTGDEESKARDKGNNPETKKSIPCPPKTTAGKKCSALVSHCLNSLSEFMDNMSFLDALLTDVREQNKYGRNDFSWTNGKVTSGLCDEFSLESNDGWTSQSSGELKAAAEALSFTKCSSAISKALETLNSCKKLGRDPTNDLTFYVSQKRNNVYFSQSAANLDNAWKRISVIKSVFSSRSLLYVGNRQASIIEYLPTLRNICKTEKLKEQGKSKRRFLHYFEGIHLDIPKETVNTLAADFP
Outline: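 HEK293T cells expressing luciferase-tagged ELG1 were co-treated with 5-fluorouridine and compound or DMSO for 16 hr at 37 °C, 5% CO2. Luciferase activity was then read with ONE-Glo after 30 min at room temperature; suppressed signal indicates blocked ELG1 function.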

| Compound | outcome [1] | outcome [2] | outcome [3] | outcome [4] | Potency [5] | Potency [6] | outcome [7] | Potency [8] | viability change [8] | Potency [9] | outcome [10] |
| --- | --- | --- | --- | --- | --- | --- | --- | --- | --- | --- | --- |
| NNc1nncc2ccccc12 | inactive | inactive | inactive | inactive | inactive | inactive | inactive | inactive | -2.74% |  |  |
| NC(=NCc1ccccc1)NC(=O)c1nc(Cl)c(N)nc1N | inactive | inactive | inactive | inactive | inactive | 5.01 µM (active) |  | inactive | 2.7% | inactive | inactive |
| C[C@@H](N)C1CCC(C(=O)Nc2ccncc2)CC1 (some centres undefined) | inactive | inactive | inactive | inactive | inactive | inactive |  | inactive | 2.27% | inactive |  |
| Oc1ccc(-c2nc(-c3ccc(F)cc3)c(-c3ccncc3)[nH]2)cc1 | inactive | inactive | inactive | inactive | inactive | inactive |  |  |  | inactive |  |
| Cc1c(OCC(F)(F)F)ccnc1CS(=O)c1nc2ccccc2[nH]1 (centres undefined) | inactive | inactive | inactive | inactive | inactive | inactive | inactive |  |  | inactive |  |
| O=c1c(O)c(-c2ccc(O)cc2O)oc2cc(O)cc(O)c12 | inactive |  | inactive | inactive |  | inactive |  | inactive | -13.4% | inactive | inactive |
| NCCCCNCCCN | inactive | inactive | inactive | inactive | inactive | inactive |  | inactive | 3.72% | inactive |  |
| COc1ccc2cc([C@H](C)C(=O)O)ccc2c1 | inactive | inactive | inactive | inactive | inactive | inactive | inactive | inactive | -8.13% | inactive | inactive |
| COc1cc2nc(N3CCN(C(=O)C4CCCO4)CC3)nc(N)c2cc1OC (centres undefined) | inactive | inactive |  | inactive | inactive |  |  | inactive | -1.63% | inactive | inactive |
